Among all 39,000 compounds or so, about 3,300 (8.5%) were called active. The sample as a whole holds a higher share of actives than the screen did.

The test concerns HepG2. The test can be described thus: cytotoxicity call (relative viability < 0.9). The settings on record: 10 µM.
For `COc1ccnc(N)c1`, the cytotoxicity call is “inactive”. To `c1cc2c(cc1-c1nn[nH]n1)OCO2` belongs “inactive”; to `C[C@@H]1CCCCO[C@H](CN(C)Cc2ccc3c(c2)OCO3)[C@@H](C)CN([C@H](C)CO)C(=O)c2cc(NC(=O)Nc3cccc4ccccc34)ccc2O1`, “inactive”; to `COC1=CC(=O)c2ccccc2C1=O`, “inactive”. As to `COc1ccccc1OCCNCC(O)COc1cccc2[nH]c3ccccc3c12` (stereo not given), the cytotoxicity call is “active”. To `C[C@H](CO)N1C[C@H](C)[C@@H](CN(C)C(=O)Nc2ccc3c(c2)OCO3)OCCCC[C@H](C)Oc2ccc(NC(=O)Nc3cccc4ccccc34)cc2C1=O` belongs “inactive”; to `C[C@H]1CN([C@@H](C)CO)C(=O)Cc2cc(NC(=O)CCN3CCOCC3)ccc2O[C@@H]1CN(C)S(=O)(=O)c1ccccc1`, “inactive”; to `C[C@@H]1CCCCO[C@H](CN(C)CC2CCCCC2)[C@H](C)CN([C@H](C)CO)C(=O)c2cc(NC(=O)Nc3ccc4c(c3)OCO4)ccc2O1`, “inactive”. For the compound `Nc1oncc1-c1ccc(Cl)cc1`, the cytotoxicity call is “inactive”. To `CO[C@H]1CN(C)C(=O)c2cc(NC(=O)Nc3ccccc3F)ccc2OC[C@@H](C)N(Cc2ccccc2C(=O)O)C[C@H]1C` belongs “inactive”; to `CN(C)CCCNC(=O)C[C@H]1CC[C@H]2[C@@H](COC[C@@H](O)CN2S(=O)(=O)c2ccccc2)O1`, “inactive”. To `C[C@H](CO)N1C[C@H](C)[C@@H](CN(C)S(=O)(=O)c2cn(C)cn2)Oc2cc(Br)ccc2S1(=O)=O` belongs “inactive”; to `C[C@@H]1CCCCO[C@H](CN(C)C(=O)Nc2cccc3ccccc23)[C@@H](C)CN([C@H](C)CO)C(=O)c2cc(NC(=O)NC3CCCCC3)ccc2O1`, “inactive”. To `COc1ccc(C#Cc2ccc3c(c2)[C@]2(C(=O)N3)[C@H](c3ccc(O)cc3)N3[C@H](c4ccccc4)[C@H](c4ccccc4)OC(=O)[C@H]3[C@@H]2C(=O)N2CCN(c3ncccn3)CC2)cc1` belongs “inactive”; to `CC(C)NC(=O)Nc1cccc2c1O[C@@H](CN(C)Cc1ccc(-c3ccccc3)cc1)[C@@H](C)CN([C@@H](C)CO)C2=O`, “inactive”.

As for `C[C@@H]1CN([C@H](C)CO)C(=O)Cc2cc(NS(C)(=O)=O)ccc2O[C@@H]1CN(C)C(=O)Nc1ccc(C(F)(F)F)cc1`, the cytotoxicity call is “inactive”. To `Nc1nc(=O)n([C@@H]2O[C@H](CO)[C@@H](O)[C@@H]2F)cc1I` belongs “inactive”; to `C[C@@H]1CCCCO[C@@H](CN(C)S(=O)(=O)c2cccs2)[C@H](C)CN([C@@H](C)CO)C(=O)c2cc(NC(=O)C3CCCCC3)ccc2O1`, “inactive”. To `CC(C)Cc1nc2ccccc2[nH]1` belongs “inactive”. To `Cc1ccc(S(=O)(=O)Nc2ccc3c(c2)C(=O)N([C@H](C)CO)C[C@H](C)[C@@H](CN(C)C(=O)Nc2ccc(F)cc2)OCCCC[C@H](C)O3)cc1` belongs “active”; to `C[C@@H]1CN([C@@H](C)CO)C(=O)c2cc(NC(=O)NC3CCCCC3)ccc2O[C@@H](C)CCCCO[C@@H]1CN(C)S(=O)(=O)c1ccc(F)cc1`, “inactive”.

On to `CC(C)=CCc1c2c(c3occ(-c4ccc(O)cc4)c(=O)c3c1O)C=CC(C)(C)O2`, for which the cytotoxicity call was “inactive”. To `C[C@@H]1CN([C@H](C)CO)C(=O)c2cc(NC(=O)Nc3ccc(F)cc3)ccc2O[C@@H](C)CCCCO[C@@H]1CN(C)S(=O)(=O)c1ccc(F)cc1` belongs “inactive”. To `CC(C)N1C[C@H](C)[C@@H](CN(C)Cc2ccc(Oc3ccccc3)cc2)Oc2c(cccc2-c2nnc(-c3ccncc3)o2)C1=O` belongs “inactive”; to `C[C@H]1CN([C@@H](C)CO)C(=O)c2cccc(NS(=O)(=O)c3ccc(Cl)cc3)c2O[C@@H]1CN(C)Cc1ccc(C(F)(F)F)cc1`, “inactive”.

For the compound `C[C@@H]1CN([C@@H](C)CO)C(=O)c2c(c3ccccc3n2C)-c2ccccc2CO[C@H]1CN(C)S(=O)(=O)c1ccc(Cl)cc1`, the cytotoxicity call was “active”. To `COc1ccc(S(=O)(=O)N(C)C[C@@H]2Oc3ccc(NC(=O)NC(C)C)cc3CC(=O)N([C@H](C)CO)C[C@H]2C)cc1` belongs “inactive”; to `C[C@@H]1CN([C@@H](C)CO)C(=O)c2cc(NC(=O)CCN3CCOCC3)ccc2O[C@@H]1CN(C)C(=O)Nc1ccc2c(c1)OCO2`, “active”; to `C[C@H](CO)N1C[C@H](C)[C@H](CN(C)S(C)(=O)=O)Oc2cc(C#Cc3ccc(F)cc3)ccc2S1(=O)=O`, “active”. To `O=C1NC(=O)[C@H]2CC[C@H]2N1` belongs “inactive”. To `C[C@@H]1CCCCO[C@H](CN(C)C(=O)NC2CCCCC2)[C@H](C)CN([C@H](C)CO)C(=O)c2cc(NC(=O)Nc3ccc(C(F)(F)F)cc3)ccc2O1` belongs “inactive”; to `C[C@@H]1CN([C@@H](C)CO)C(=O)c2cccc(NS(=O)(=O)c3ccccc3)c2O[C@@H]1CN(C)Cc1ccc(Oc2ccccc2)cc1`, “inactive”.

`O=c1cc(-c2ccccc2)oc2ccc(O)cc12`: the cytotoxicity call is “inactive”.

Take `CC(C)CC#Cc1ccc2c(c1)O[C@H](CN(C)C(=O)Cc1ccncc1)[C@H](C)CN([C@@H](C)CO)S2(=O)=O`: the cytotoxicity call is “inactive”. To `Cc1ccc(S(=O)(=O)N(C)C[C@@H]2Oc3ccc(NC(=O)Nc4ccc(C(F)(F)F)cc4)cc3C(=O)N([C@@H](C)CO)C[C@@H]2C)cc1` belongs “inactive”. To `CCOC(=O)c1c(CN2CCN(c3ccccc3)CC2)n(-c2ccccc2)c2cc(Br)c(O)cc12` belongs “inactive”. As for `COc1ccc(S(=O)(=O)N(C)C[C@H]2Oc3ccc(NC(=O)CCN4CCOCC4)cc3C(=O)N([C@@H](C)CO)C[C@@H]2C)cc1`, the cytotoxicity call is “inactive”. To `O=C([O-])C(O)C(O)C(O)C(O)C(O)CO.O=C([O-])C(O)C(O)C(O)C(O)C(O)CO.[Ca+2]` (stereo not given) belongs “inactive”; to `C[C@@H]1CN([C@@H](C)CO)C(=O)c2cccc(NC(=O)c3ccc(-c4nccs4)cc3)c2O[C@@H]1CN(C)Cc1ccc(Cl)c(Cl)c1`, “active”; to `C[C@@H]1CCCCO[C@@H](CN(C)C)[C@H](C)CN([C@H](C)CO)C(=O)c2cc(NC(=O)Nc3ccc(C(F)(F)F)cc3)ccc2O1`, “inactive”. Regarding `C[C@@H]1CN([C@@H](C)CO)C(=O)c2cc(C#C[C@@H](C)O)cnc2O[C@@H]1CN(C)C(=O)CN1CCOCC1`, the cytotoxicity call is “inactive”. To `C[C@@H]1ON(c2ccc(C(=O)OC(C)(C)C)cc2)[C@H](c2ccc(O)cc2)[C@H]1C(=O)N1C(=O)OC[C@H]1Cc1ccccc1` belongs “inactive”; to `C[C@@H]1CCCCO[C@@H](CN(C)C(=O)c2ccccc2)[C@H](C)CN([C@H](C)CO)C(=O)c2cc(NC(=O)Nc3ccccc3)ccc2O1`, “inactive”; to `C[C@H](CO)N1C[C@H](C)[C@H](CN(C)C(=O)Nc2ccc(F)cc2)Oc2c(NC(=O)Nc3cccc4ccccc34)cccc2C1=O`, “active”. With `C[C@@H]1CCCCO[C@H](CN(C)C(=O)Nc2ccc(C(F)(F)F)cc2)[C@@H](C)CN([C@@H](C)CO)C(=O)c2cc(NS(=O)(=O)c3cccs3)ccc2O1`, the cytotoxicity call is “active”. To `OC[C@H]1O[C@@H](n2cnc3c(NC4CCCC4)ncnc32)[C@H](O)[C@@H]1O` belongs “inactive”; to `C[C@H](CO)N1C[C@H](C)[C@H](CN(C)Cc2ccc3c(c2)OCO3)Oc2ccc(NS(=O)(=O)c3cn(C)cn3)cc2CC1=O`, “inactive”. For `C[C@H]1CN([C@@H](C)CO)C(=O)c2cccc(NS(=O)(=O)c3cccs3)c2O[C@@H]1CN(C)C(=O)Nc1cccc2ccccc12`, the cytotoxicity call was “active”.

For `C[C@@H]1CN([C@@H](C)CO)C(=O)c2cc(NC(=O)Cc3ccccc3)ccc2O[C@@H](C)CCCCO[C@@H]1CN(C)CC1CCCCC1`, the cytotoxicity call is “inactive”. To `Cc1ccc(S(=O)(=O)N(C)C[C@H]2OCCCC[C@H](C)Oc3ccc(NC(=O)NC4CCCCC4)cc3C(=O)N([C@H](C)CO)C[C@H]2C)cc1` belongs “inactive”; to `C[C@@H]1CN([C@@H](C)CO)S(=O)(=O)c2ccc(C#Cc3cccc(F)c3)cc2O[C@@H]1CN(C)S(=O)(=O)c1ccccc1F`, “inactive”. As to `COc1ccc(CN(C)C[C@H]2OCCCC[C@H](C)Oc3ccc(NC(=O)NC4CCCCC4)cc3C(=O)N([C@@H](C)CO)C[C@H]2C)cc1`, the cytotoxicity call is “active”. To `CC[C@@]1(O)C(=O)OCc2c1cc1n(c2=O)Cc2c-1nc1cc(F)c(C)c3c1c2[C@@H](N)CC3` belongs “active”; to `CC(C)N1C[C@H](C)[C@@H](CN(C)Cc2ccc(Oc3ccccc3)cc2)Oc2c(NC(=O)C3CCNCC3)cccc2C1=O`, “active”; to `COc1ccc(NC(=O)Nc2ccc3c(c2)C(=O)N([C@@H](C)CO)C[C@H](C)[C@@H](CN(C)Cc2ccccc2)OCCCC[C@H](C)O3)cc1`, “inactive”. For the compound `CNC[C@@H]1Oc2cc(C#CC(C)(C)O)ccc2S(=O)(=O)N([C@@H](C)CO)C[C@@H]1C`, the cytotoxicity call is “inactive”. To `C[C@@H]1CN([C@H](C)CO)C(=O)Cc2cc(NC(=O)Cn3cnnn3)ccc2O[C@H]1CN(C)Cc1ccccc1` belongs “inactive”; to `Cc1noc(C)c1NC(=O)Nc1ccc2c(c1)C(=O)N([C@H](C)CO)C[C@H](C)[C@H](CN(C)S(=O)(=O)c1ccc(Cl)cc1)OCCCC[C@@H](C)O2`, “inactive”; to `C[C@@H]1CN([C@H](C)CO)C(=O)c2cccc(NC(=O)C3CC3)c2O[C@@H]1CN(C)S(=O)(=O)c1ccc(F)cc1`, “inactive”.

`C[C@@H]1CN([C@@H](C)CO)C(=O)c2cccc(NS(=O)(=O)c3cccs3)c2O[C@@H]1CN(C)Cc1ccc(Oc2ccccc2)cc1`: the cytotoxicity call is “inactive”. Regarding `O=C(C[C@H]1CC[C@@H]2[C@H](COC[C@H](O)CN2C(=O)c2ccc(F)cc2)O1)NCCCN1CCOCC1`, the cytotoxicity call is “inactive”.

Consider `C[C@@H]1CCCCO[C@H](CN(C)S(=O)(=O)c2ccc(Cl)cc2)[C@H](C)CN([C@H](C)CO)C(=O)c2cc(NS(=O)(=O)c3ccc(Cl)cc3)ccc2O1`, for which the cytotoxicity call is “active”. To `O=c1[nH]cc(Nc2ccccc2)c(=O)[nH]1` belongs “inactive”. To `O=C(C[C@H]1CC[C@@H]2[C@H](COC[C@H](O)CN2C(=O)c2cccnc2)O1)NCc1ccc(-c2ccccc2)cc1` belongs “inactive”; to `CC(C)NC(=O)N(C)C[C@@H]1Oc2ccc(NC(=O)CCC(F)(F)F)cc2C(=O)N([C@H](C)CO)C[C@@H]1C`, “inactive”; to `CC(C)NC(=O)N(C)C[C@@H]1Oc2ccc(NC(=O)CCCN(C)C)cc2C(=O)N([C@H](C)CO)C[C@H]1C`, “inactive”. To `CC(C)c1ccccc1OC[C@@H](O)CN` belongs “inactive”; to `COc1ccc(NC(=O)N(C)C[C@@H]2Oc3ccc(NC(=O)CCN4CCOCC4)cc3CC(=O)N([C@H](C)CO)C[C@@H]2C)cc1`, “inactive”; to `C[C@@H]1CCCCO[C@@H](CN(C)S(=O)(=O)c2ccc(F)cc2)[C@H](C)CN([C@@H](C)CO)C(=O)c2cc(NC(=O)NC3CCCCC3)ccc2O1`, “inactive”. In the case of `COc1ccc(S(=O)(=O)Nc2ccc3c(c2)CC(=O)N([C@H](C)CO)C[C@H](C)[C@@H](CN(C)Cc2ccc(Oc4ccccc4)cc2)O3)cc1`, the cytotoxicity call is “inactive”. Regarding `C[C@@H]1CCCCO[C@H](CN(C)S(=O)(=O)c2cn(C)cn2)[C@@H](C)CN([C@H](C)CO)C(=O)c2cc(N(C)C)ccc2O1`, the cytotoxicity call was “inactive”. To `Cc1noc(C)c1NC(=O)Nc1ccc2c(c1)C(=O)N([C@@H](C)CO)C[C@@H](C)[C@H](CN(C)C(=O)Nc1ccc3c(c1)OCO3)OCCCC[C@H](C)O2` belongs “inactive”; to `C[C@H]1CN([C@@H](C)CO)S(=O)(=O)c2ccc(C#Cc3ccncc3)cc2O[C@@H]1CN(C)C(=O)Nc1ccc2c(c1)OCO2`, “active”; to `Cc1ccc(S(=O)(=O)N2CCOCC2)cc1NC(=O)CN1C(=O)CN(C)C1=O`, “inactive”. To `NCC[C@H]1CC[C@H](NC(=O)Nc2ccc(F)cc2)[C@H](CO)O1` belongs “inactive”. To `C[C@@H]1CN([C@@H](C)CO)C(=O)c2cc(NC(=O)Nc3ccc(F)cc3)ccc2O[C@@H](C)CCCCO[C@H]1CN(C)Cc1ccc(C(F)(F)F)cc1` belongs “active”.

For `Cc1ccc(S[C@]2(C(=O)NCC(F)(F)F)CC(=O)N(Cc3ccccc3)[C@@H]2c2ccc(CO)cc2I)cc1`, the cytotoxicity call is “inactive”. To `C[C@H](CO)N1C[C@H](C)[C@@H](CN(C)C(=O)Nc2ccc3c(c2)OCO3)Oc2ccc(NC(=O)Nc3ccc(C(F)(F)F)cc3)cc2CC1=O` belongs “inactive”; to `O=C(O)COc1nn(Cc2ccccc2)c2ccccc12`, “inactive”; to `COc1cccc(S(=O)(=O)N[C@@H]2C=C[C@H](CC(=O)NC3CCC3)O[C@H]2CO)c1`, “inactive”.
